# Results as given in PubChem BioAssay (Tox21).
# Records with an inconclusive call do not appear. Activity calls are given as the source filed them. Calls come from the whole dose curve; as a rule, active = well fitted inhibition curve with a large enough effect in the signal ratio in the repeat runs (not every such curve was filed as active); inconclusive = weak or mixed curves, or effect the other way; inactive = no such curve, though single readings can be large or run the other way; the % refers to the signal ratio.
# Biological target: Glucocorticoid receptor (Homo sapiens) (UniProt P04150)
# Sequence (P04150 whole entry, looked up): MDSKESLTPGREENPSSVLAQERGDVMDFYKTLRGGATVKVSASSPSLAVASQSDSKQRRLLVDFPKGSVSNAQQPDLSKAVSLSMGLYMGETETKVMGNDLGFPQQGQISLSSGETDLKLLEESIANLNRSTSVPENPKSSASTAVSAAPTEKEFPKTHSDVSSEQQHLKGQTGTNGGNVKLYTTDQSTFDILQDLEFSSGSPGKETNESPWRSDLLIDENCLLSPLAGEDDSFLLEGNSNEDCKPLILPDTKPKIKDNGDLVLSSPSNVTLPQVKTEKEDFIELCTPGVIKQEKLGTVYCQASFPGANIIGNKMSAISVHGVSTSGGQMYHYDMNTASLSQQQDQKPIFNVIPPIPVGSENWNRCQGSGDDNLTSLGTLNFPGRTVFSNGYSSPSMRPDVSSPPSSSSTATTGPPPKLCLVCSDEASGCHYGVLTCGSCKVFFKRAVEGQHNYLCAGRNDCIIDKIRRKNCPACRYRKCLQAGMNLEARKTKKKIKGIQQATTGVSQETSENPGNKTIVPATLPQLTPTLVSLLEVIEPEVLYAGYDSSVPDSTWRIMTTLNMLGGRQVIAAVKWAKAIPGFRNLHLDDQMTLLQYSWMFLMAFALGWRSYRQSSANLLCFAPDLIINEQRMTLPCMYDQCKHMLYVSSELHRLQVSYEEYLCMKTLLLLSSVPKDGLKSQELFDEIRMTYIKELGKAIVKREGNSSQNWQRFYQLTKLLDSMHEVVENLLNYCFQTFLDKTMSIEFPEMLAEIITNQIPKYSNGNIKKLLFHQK
# Assay: qHTS assay to identify small molecule antagonists of the glucocorticoid receptor (GR) signaling pathway (AID 720692)
# Details: GR-bla HeLa, beta-lactamase FRET ratio, dexamethasone-stimulated, 18 h; series mostly up to 58.5 µM; activity change, negative = inhibition: at the top concentration
# From the text: U.S. Tox21 Program National Center for Advancing Translational Sciences [NCATS] NIH Chemical Genomics Center [NCGC] U.S. Environmental Protection Agency [EPA] National Institutes of Environmental Health Sciences [NIEHS] National Toxicology Program [NTP] U.S. Food and Drug Administration [FDA] Tox21 Assay Overview: The Glucocorticoid receptor (GR) is one of the members of the nuclear receptor family of ligand-dependent transcription factors. GR plays a critical role in carbohydrate, protein and lipid metabolisms and programmed cell death. CellSensor GR-bla HeLa cell line (Invitrogen) contains a beta-lactamase reporter gene under the control of the glucocorticoid response element stably integrated into HeLa cells, a cervical cancer cell line that expresses glucocorticoid receptor. The activation of the reporter gene under culture conditions can be detected by fluorescence intensity. This cell line has been used to screen the Tox21 10K compound library and to identify the compounds that inhibit the GR signaling.
# Tox21 Assay Protocol Summary: The GR-bla HeLa cells were dispensed at 1500 cells/5 ul/well in 1536-well black wall/clear bottom plates using a Multidrop Combi (ThermoFisher Scientific, Waltham, MA) dispenser. After the assay plates were incubated at a 37 C/5% CO2 incubator for 4 hours, 23 nL of compounds dissolved in DMSO, positive controls or DMSO only was transferred to the assay plate by a pintool station (Kalypsys, San Diego, CA), followed by addition of 1 uL of dexamethasone (5 nM, final concentration in the well). The plates were incubated at 37 C for 18 hours. After 1 uL of LiveBLAzerTM B/G FRET substrate was added using a Flying Reagent Dispenser (Aurora Discovery, San Diego, CA), the plates were incubated at room temperature for 2 hours, and fluorescence intensity was measured by an Envision plate reader (PerkinElmer, Shelton, CT).
# % is set by controls: 0 for no effect and ±100 for the full control effect; potency is the fitted concentration of half-maximal effect.
SMILES,"activity change, negative = inhibition",Potency
CC(CCl)OC(C)CCl (stereo not given),-4.85% (inactive),–
Nc1ccc(F)cc1F,-1.61% [at 78.9 µM] (inactive),–
CCCCCCOC(=O)c1ccccc1,-7.27% (inactive),–
Cc1cc(C)n(CO)n1,0.187% (inactive),–
N#Cc1ccc(CC(=O)c2cccc(C(F)(F)F)c2)cc1,13% (inactive),–
C=C[Si]1(C)O[Si](C)(C=C)O[Si](C)(C=C)O[Si](C)(C=C)O1 (stereo not given),2.24% (inactive),–
NC(=O)c1ccccc1,0.127% [at 78.9 µM] (inactive),–
O=c1c2ccccc2oc2ccccc12,23.7% (inactive),–
CC1(C)C(=O)NC(=O)N1CO,-2.48% (inactive),–
CCCC1CCCC(=O)O1 (stereo not given),9.75% (inactive),–
O=C(O)c1ccc(O)c(O)c1,-18.5% (inactive),–
CCCCCO,1.95% (inactive),–
CCCCC(CC)COCCC#N (stereo not given),3.28% (inactive),–
C=CC(=O)OCCCCCCCCCC,24.1% (inactive),–
COc1cc(CNC(=O)CCCC/C=C/C(C)C)ccc1O,-1.72% (inactive),–
S=c1[nH][nH]c(=S)s1,-4.58% (inactive),–
CC(=O)Oc1cccc2c1C(=O)c1c(OC(C)=O)cc(C(=O)O)cc1C2=O,0.206% (inactive),–
CCOc1ccc2c(c1)C(C)CC(C)(C)N2 (stereo not given),0.252% (inactive),–
Cc1nc(C)c(C)nc1C,-14.6% (inactive),–
C=CC(C)CCC=C(C)C (stereo not given),-3.74% (inactive),–

SMILES,"activity change, negative = inhibition",Potency
O=C(O)c1ccccc1-n1cc(C(=O)O)c(=O)c2cc(Nc3c(F)cc(F)cc3Cl)c(Cl)cc21,4.51% (inactive),–
O=Cc1ccc([N+](=O)[O-])cc1,-20.5% [at 78.9 µM] (inactive),–
Cc1ccc2c(Cl)cc(Cl)c(O)c2n1,–,16.9 µM (active)
[O-][n+]1ccc(Cl)cc1,5.53% [at 78.9 µM] (inactive),–
C/C=C1\[C@H]2C=C(C)C[C@]1(N)c1ccc(=O)[nH]c1C2,-10.3% (inactive),–
CC(C)(C)N,-2.57% (inactive),–
CC[C@H](NC(C)C)[C@H](O)c1ccc(O)c2[nH]c(=O)ccc12,10.8% (inactive),–
CCC(=O)O[C@@H]1C[C@H]2CC[C@]1(C)C2(C)C,5.6% (inactive),–
C=Cc1ccc(C=C)cc1,-2.88% [at 78.9 µM] (inactive),–
O=C(OCCCCCOC(=O)c1ccccc1)c1ccccc1,0.611% (inactive),–
CC(=O)S[C@H](C(=O)N[C@H]1Cc2ccccc2[C@H]2CCC[C@@H](C(=O)O)N2C1=O)C(C)C,-2.32% (inactive),–
CCC1=C(C)CN(C(=O)NCCc2ccc(S(=O)(=O)NC(=O)NC3CCC(C)CC3)cc2)C1=O (stereo not given),0.822% (inactive),–
CC(C)(C)NCC(O)COc1ccc(NC(=O)NC2CCCCC2)cc1 (stereo not given),3.23% (inactive),–
CCCCCCCCCCCCN1CCOCC1,-6.28% (inactive),–
CC(C)(C)c1ccc(CCC=O)cc1,14.4% (inactive),–
Clc1nc2ccccc2nc1Cl,-19.4% [at 78.9 µM] (inactive),–
CC(C)CCCCCCCOC(=O)c1ccc(C(=O)OCCCCCCCC(C)C)c(C(=O)OCCCCCCCC(C)C)c1,15.9% (inactive),–
O=C1OC(=O)C2CC=CCC12 (stereo not given),-2.26% [at 78.9 µM] (inactive),–
O=[N+]([O-])c1ccc(Cl)cc1Cl,-1.03% (inactive),–
O=C(Cl)c1cc(Cl)cc(Cl)c1,4.22% [at 78.9 µM] (inactive),–
